# Pf Dd2 inh = Plasmodium falciparum Dd2 growth inhibition; P. falciparum Dd2 growth, SYBR Green, 72 h; 120,000 compounds, 4.3% hits; AID 1347417; Potency, µM (top dose mostly 28.9 µM), without a hit: top-dose activity, negative = inhibition, usual class: inhibitors; active = well fitted inhibition curve with a large enough effect;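 note: plate controls were DMSO vehicle for no effect and reference drug for full effect; nearly all actives have a fitted effect of over 65% in size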
#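 Infected erythrocytes (Dd2, 0.3% parasitemia, 2.5% hematocrit final) are added to compound in RPMI-1640/Albumax II medium, grown 72 h at 37C in low oxygen, then lysed with saponin/Triton-X containing SYBR Green and read by fluorescence.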
# * marks the source's active call; other numbers are inactive results; i = inactive; [ ] = remark or other dose. The entries come from a sample that favours hits as a whole. Potency is the fitted concentration of half-maximal effect.
SMILES,Pf Dd2 inh
CC(C)NC(=O)N1C[C@@H](Oc2ccccc2)C[C@@H]1C(=O)N1CCOCC1,i
COCCN(Cc1nc(-c2cc3c(cc2Cl)OCO3)oc1C)C(C)C,-17.4%
COc1cc(C(=O)NC2CCN(c3cc(-c4ccc(F)cc4)[nH]n3)CC2)cc(OC)c1OC,-7.5%
Cn1nnnc1C1CCCN(C(=O)c2ccc(F)cc2)C1 (stereo not given),9.0%
CCCCc1cc(C[C@@H]2C[C@H](NC(C)=O)C2(C)C)no1,i
Cc1ccc(CC2CCOC3(CCN(C(=O)c4cccc(C#N)c4)CC3)C2)cc1 (stereo not given),i
COc1ccc(CCNC(=O)c2ccc3c(c2)N(Cc2ccccc2)C(=O)c2ccccc2S3=O)cc1OC (stereo not given),i
COc1ccc(-c2ccccc2NC(=O)C2CCCN2C(=O)C2(C)CC2)cc1 (stereo not given),-9.9%
Cc1ccc(C)c(N2CCN(C(=O)c3ccc4c(=O)n(CCc5ccccc5)c(=O)[nH]c4c3)CC2)c1,-24.4%
COc1ccc(C(=O)N[C@@H]2CCC[C@@H]2C(=O)NCCC2=CCCCC2)cn1,i
CCc1ccc(-c2cn3c(n2)sc2cc(C(=O)NCC(C)c4ccccc4)ccc23)cc1 (stereo not given),-1.5%
Cc1ccc(Oc2c(C(F)(F)F)oc3cc(OCC(=O)NC4CCCCC4)ccc3c2=O)cc1,-29.7%
COc1ccc(NC(=O)Cn2c(-c3ccc(F)cc3)nc(C)c(CCO)c2=O)cc1Cl,-24.1%
CCOC(=O)c1cccc(NC(=O)N2CC=C(c3c[nH]c4ccccc34)CC2)c1,6.31µM*
CCn1cc(CN2CCC3(CC2)CN(C)CC3COC)cn1 (stereo not given),-4.5%
CO[C@H]1[C@H](NC(=O)c2cc3ccccc3n2C)c2ccccc2C12CCNCC2,7.94µM*
COc1ccc(Nc2cc3c(cn2)CN(Cc2ccncc2)CCN3)cn1,-5.7%[44.1 µM]
COc1ccc(CNCCC(c2ccc3c(c2)OCO3)c2ccccc2OC)cc1 (stereo not given),5.01µM*
CC(C)c1noc(C2CCCN(C(=O)NCCc3ccccc3)CCC(=O)NCC2)n1 (stereo not given),39.3%
CCCSC1=NC2(CCN(C(=O)NC3CCCCC3)CC2)N=C1c1ccc(Cl)cc1,6.7%
Cc1cc(F)ccc1OC1CN([S+](=O)([O-])c2ccccc2)C1,i
CN1CCC(N2CCN(C(=O)CCC3CCCCC3)CC2)C1=O (stereo not given),1.7%
COc1ccc(-c2cc(-c3cccs3)nc3c(C)noc23)cc1OC,i
CCOc1ccc(-c2cc3nc(C4CCN(C(=O)OC(C)(C)C)CC4)c(C(=O)Nc4cccc(Cl)c4C)cn3n2)cc1,5.01µM*
O=C(NCCc1ccccc1)c1ccc2c(c1)N(Cc1c(F)cccc1Cl)C(=O)CS2,i
SMILES,Pf Dd2 inh
CN1C(=O)CC[C@]2(C(=O)NCc3cccc(F)c3)CCCC[C@@H]12,-11.8%
CC(C)(C)C(=O)N1CCC(OC2CCN(Cc3ccccc3)CC2)CC1,-1.0%
CCOC(=O)C1CCCN(c2c(C(=O)c3ccc(OCC)cc3)cnc3ccccc23)C1 (stereo not given),i
CCC(=O)N1CCCC(c2nc(C(C)C)no2)CCNC(=O)CC1 (stereo not given),-1.6%
COc1ccc(CC(=O)NC2CCCN(c3cc(-c4ccc(F)cc4)[nH]n3)C2)cc1OC (stereo not given),i
CC(=O)N1CCCC1c1nc2ccccc2n1Cc1cc(C)ccc1C (stereo not given),-2.2%
COC(=O)c1sccc1S(=O)(=O)N(CC(=O)Nc1ccccc1F)c1ccccc1,55.4%
CNC(=O)C1(N2CCC[C@H]2C(=O)NCCN2CCOCC2)CCCCC1,9.9%
Cc1ccc(CNC(=O)Cn2cccc2-c2nc(-c3ccc(F)cc3)no2)cc1,-9.9%
CCc1ncn2ccn(Cc3ccccc3F)c(=O)c12,i
CCC(CC)NC(=O)C1CCCN(S(C)(=O)=O)CCC(=O)NCC1 (stereo not given),8.4%
Cc1cccc(NC(=O)NC2CCN(C(=O)N3CC4CC(C3)[C@H]3CCCC(=O)N3C4)CC2)c1 (stereo not given in full),i
CCCCn1c(NCc2cc(Cl)ccc2O)nc2ccccc21,3.16µM*
CCOc1ccc(C(=O)N2CCC[C@H]2c2nc(-c3ccc(OC)c(OC)c3)no2)cc1,i
CCCCCNC(=O)CCN(CC)C(=O)c1cc(C)oc1C,i
CCOC(=O)c1ccc(NC(=O)c2cnc3c(-c4ccc(F)cc4)c(C)nn3c2C)cc1,49.8%
COC1CCC12CCN(C(=O)c1ccnn1C)CC2 (stereo not given),19.6%
CCOc1ccc(C(=O)N2CCC(Cc3nc(-c4ccc(OC)cc4)no3)CC2)cc1OCC,8.91µM*
C[S+](=O)([O-])N1CC2(CCN(C(=O)CCC(=O)O)C2)Cc2ccccc21 (stereo not given),-5.5%
COc1ccc(Cl)cc1NC(=O)c1c(NCc2ccc(C)o2)sc2c1CCCCC2,14.1µM*
Cc1nc2c(c(-c3ccc(O)cc3)n1)CN(Cc1ccccc1)CCC2,4.47µM*
CCc1ccc(C(=O)N2CC(c3nnc(-c4ccncc4)o3)C3(CCOCC3)C2)cc1 (stereo not given),-2.5%
CCS(=O)(=O)Nc1ccc(C2(C(=O)NCc3cccnc3)CCCCC2)cc1,-18.9%
COc1ccc(-c2cc(N3CCCC(NC(=O)c4ccc(F)cc4F)C3)n[nH]2)cc1 (stereo not given),-18.9%
CCc1cc(=O)n(CC(=O)Nc2ccc(C)c(Cl)c2)c(N2CCOCC2)n1,-11.4%
SMILES,Pf Dd2 inh
CCn1nc(C)c(CN2CCC3(CC2)CN(c2ccncn2)CC3CO)c1C (stereo not given),5.9%
CN(C)Cc1ccc(C(=O)N[C@@H]2COCC[C@@H]2OCC(=O)O)o1,-6.9%
Cc1ccc(-c2nnc(C3CN(C(=O)c4sccc4C)CC34CCOCC4)o2)cc1 (stereo not given),i
COc1ccccc1C1CNC(=O)c2nc(CCN3CCC(C)CC3)[nH]c2C1 (stereo not given),i
CC1CCC2(CC1)OCC(C(=O)NCC1CCCO1)N2C(=O)c1ccc(Cl)c(Cl)c1 (stereo not given),i
CN(Cc1ccc(F)cc1)C(=O)c1ccc(Cl)nc1,-9.5%[44.1 µM]
CCCCCC(=O)Nc1nc2c(s1)C[C@@H]1[C@](C)(CO)[C@H](O)CC[C@@]1(C)[C@@H]2CC(=O)N[C@H](C)c1ccccc1,5.01µM*
CCOc1ccc(NC(=O)N2CCc3cc(OC)c(OC)cc3C2CNC(=O)CC(C)C)cc1 (stereo not given),i
CCc1cccc(-n2c(=O)c3cccnc3n2CC(=O)NCc2ccc(C)cc2)c1,1.12µM*
Cn1ncc(N2CCCC(CC(=O)Nc3ccc(F)c(F)c3)C2)cc1=O (stereo not given),-17.8%
COc1ccccc1CCNC(=O)Cc1c(C)c2c(cc(C)c3c(C)c(C)oc32)oc1=O,8.2%
Cn1c(CCNC(=O)CN2CC3CC(C2)[C@H]2CCCC(=O)N2C3)nc2ccccc21 (stereo not given in full),-30.2%
O=C(NCCCN1CCc2ccccc2C1)C1CCCCC(=O)N1Cc1ccccc1 (stereo not given),3.98µM*
CCNc1ncnc2sc3c(c12)CCN(Cc1ccc[nH]1)C3,1µM*
